# Laboratory results from the supplement of paper PMC8253809.
# Where “and” joins values, the source holds several entries; their conditions need not be identical. Identical values can stand only once.
# Experiments:
# Assay in all cases: growth inhibition (% activity, log2 RLU normalised to DMSO / staurosporine); higher = more growth inhibition
# Details in all cases: 33 µM
# [1] = tested on: DIPGX29 (H3.3 K27M diffuse intrinsic pontine glioma line)
# In short: (§1)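 Approved drugs were tested in triplicate at a single final concentration of about 33 μM for 7 days at 37 °C, 5% CO2, on pHGG cell lines and H9-derived neural stem cells. Readout was CellTiter-Glo luminescence, log2-transformed and scaled per plate to % activity between solvent and positive control wells. The median over replicates gives the growth-inhibition value.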
# [2] = tested on: DIPGX37 (H3.3 K27M diffuse intrinsic pontine glioma line)
# In short: as §1
# [3] = tested on: DIPGX7 (H3.3 K27M diffuse intrinsic pontine glioma line)
# In short: as §1
# [4] = tested on: DIPGX9 (diffuse intrinsic pontine glioma line)
# In short: as §1
# [5] = tested on: HGGX39 (paediatric high-grade glioma line)
# In short: as §1
# [6] = tested on: HGGX6 (H3.3 G34R paediatric high-grade glioma line)
# In short: as §1
# [7] = tested on: HNSC
# In short: as §1
# [8] = tested on: SUDIPGIV (diffuse intrinsic pontine glioma line)
# In short: as §1
# [9] = tested on: SUDIPGVI (diffuse intrinsic pontine glioma line)
# In short: as §1
# [10] = tested on: SUDIPGXIII (diffuse intrinsic pontine glioma line)
# In short: as §1
SMILES,growth inhibition [1],growth inhibition [2],growth inhibition [3],growth inhibition [4],growth inhibition [5],growth inhibition [6],growth inhibition [7],growth inhibition [8],growth inhibition [9],growth inhibition [10]
Cc1cc(NS(=O)(=O)c2ccc(N)cc2)no1,-4.18%,-1.05%,-1.62%,-1.67%,-2.37%,-4.13%,1.76%,-3.28%,-3.16%,-0.124%
COCCc1ccc(OCC(O)CNC(C)C)cc1 (centres undefined),0.745%,0.102%,1.22%,2.73%,2.04%,1.92%,-0.726%,0.382%,2.97%,-0.552%
CNC[C@H](O)[C@@H](O)[C@H](O)[C@H](O)CO,1.22%,3.72%,2.92%,1.9%,4.71%,1.37%,3.01%,2.28%,3.8%,-1.42%
NC1CCN(c2c(F)cc3c(=O)c(C(=O)O)cn(C4CC4)c3c2Cl)C1 (centres undefined),0.157%,-1.86%,1.13%,1.33%,2.79%,-0.611%,1.85%,-0.22%,1.99%,-0.254%
CCC[C@H](N[C@@H](C)C(=O)N1[C@H](C(=O)O)C[C@@H]2CCCC[C@@H]21)C(=O)OCC,1.9%,3.94%,2.49%,2.02%,2.66%,2.59%,0.292%,0.563%,1.95%,0.674%
Cc1nc2n(c(=O)c1CCN1CCC(c3noc4cc(F)ccc34)CC1)CCCC2O (centres undefined),-0.21%,-0.0675%,0.542%,0.251%,1.52%,-1.12%,23.4%,2.36%,-0.7%,-0.0722%
COc1cc(C(C)=O)ccc1OCCCN1CCC(c2noc3cc(F)ccc23)CC1,1.79%,0.322%,12.7%,0.361%,4.35%,0.871%,0.367%,2.3%,-12.2%,4.02%
c1ccc2c(c1)CCCC2C1=NCCN1 (centres undefined),1.99%,2.84%,1.62%,2.1%,2.48%,2.7%,8.78%,3.45%,2.93%,0.717%
NCCS,-2.8%,-1.3%,-0.687%,-1.29%,-2.78%,-3.18%,0.969%,-2.89%,-5.68%,0.354%
CC(CCc1ccc(O)cc1)NCC(O)c1ccc(O)cc1 (centres undefined),-1.35%,0.666%,-1%,0.398%,3.25%,-2.19%,5.04%,2.35%,2.3%,0.356%
Cc1[nH]c(=O)c(C#N)cc1-c1ccncc1,1.05%,4.4%,1.37%,1.64%,3.34%,-0.118%,3.65%,2.63%,4.48%,-1.25%
CN1CCOC(c2ccccc2)c2ccccc2C1 (centres undefined),-3.82%,-1.11%,-0.00387%,-2.6%,-1.87%,-4.34%,19.3%,-1.45%,-8.5%,2.52%
C[C@@H](O)[C@H]1C(=O)N2C(C(=O)O)=C(S[C@@H]3CN[C@H](C(=O)N(C)C)C3)[C@H](C)[C@H]12,-2.93%,0.205%,-1.37%,-0.242%,-2.33%,-3.05%,4.4%,-2.08%,-2.04%,0.717%
Cc1nccn1CC1CCc2c(c3ccccc3n2C)C1=O (centres undefined),2.17% and 0.0485%,1.96% and -0.656%,5.12% and 2.92%,1.4% and -0.3%,4.82% and 1.34%,1.68% and -1.02%,3.47% and -2.09%,-0.0678% and -2.33%,2.21% and -0.977%,-0.102% and 0.0786%
CCN[C@@H]1C[C@H](N)[C@@H](O[C@H]2OC(CN)=CC[C@H]2N)[C@H](O)[C@H]1O[C@H]1OC[C@](C)(O)[C@H](NC)[C@H]1O,0.443%,3.8%,2.72%,2.1%,2.39%,-0.182%,8.55%,3.28%,2.97%,2.03%
CC1(C)S[C@@H]2[C@H](NC(=O)C(C(=O)O)c3ccccc3)C(=O)N2[C@H]1C(=O)O (some centres undefined),0.227%,2.06%,0.432%,0.809%,2.53%,1.87%,0.956%,-0.316%,3.27%,0.516%
CC(C)NCC(O)COc1ccc(COCCOC(C)C)cc1 (centres undefined),-3.23%,-0.456%,-0.461%,-0.782%,-1.74%,-3.85%,-7.27%,-3.11%,-2.42%,-1.46%
CCOC(=O)C1=C(COCCN)NC(C)=C(C(=O)OC)C1c1ccccc1Cl (centres undefined),15% and 3.31%,4.6% and -0.383%,5.13% and -0.147%,4.27% and -0.283%,6.07% and -2.96%,6.22% and 0.934%,–,1.11% and -4.26%,3.83% and -2%,0.181% and 0.61%
Cc1nnc(NS(=O)(=O)c2ccc(N)cc2)s1,2.52%,1.32%,1.72%,2.78%,0.783%,-1.19%,44.8%,2.1%,1.77%,-1.87%
CCOC(=O)[C@H](CCc1ccccc1)N[C@H]1CCCN2CCC[C@@H](C(=O)O)N2C1=O,2.06%,3.84%,3.15%,2.7%,2.78%,1.01%,9.63%,0.443%,4.92%,-0.861%
